Bioassay records from PubChem.
CHX counter: affects cycloheximide protein synthesis inhibition readout, counter-screen; cell reporter, cycloheximide protein synthesis inhibition counterscreen; max response, %; 300,000 compounds, 12% hits; in the data active means max response mostly above about 13%, no sharp cut-off; inactive means mostly below about 14%; further: read at 38.3 µM for the half of the compounds with a filed dose; 0% is about no effect
MARV entry inh: inhibitors of Marburg virus binding or cell entry; Marburg virus pseudotyped entry inhibition, cell reporter; Potency, µM (series often up to 37.8 µM), without a hit: at the top dose activity change, negative = inhibition, most hits filed as inhibitors; 300,000 compounds, 1.8% hits; calls by dose curve; tested in HEK293 cells; further: potency means the concentration at half of the fitted maximal effect; on the % scale 0 is the no-effect control and ±100 the full control effect
Shiga toxin inh: inhibitors of Shiga toxin in Vero cells; Vero cells, Shiga toxin protein synthesis inhibition reporter; inhibition, % at 38.7 µM; 290,000 compounds, 9.2% hits; in the data active means inhibition mostly above about 28%, no sharp cut-off; inactive means mostly below about 43%; further: 0% is about no effect
LASV entry inh: inhibitors of Lassa virus binding or cell entry; Potency, µM (highest dose often 37.9 µM), inactives show at the top dose activity change, negative = inhibition, actives largely listed as inhibitors; 300,000 compounds, 1.2% hits; AID 540256; Lassa virus pseudotype entry inhibition, cell reporter; calls by dose curve; tested in HEK293 cells; further: potency means the concentration at half of the fitted maximal effect; on the % scale 0 is the no-effect control and ±100 the full control effect; nearly all actives have a fitted effect of over 50% in size
Starred values were filed as active, the others as inactive; ? = inconclusive; . = no result given; [ ] = dose if it differs, or a comment. Shown are actives, neighbours in structure and some others; about 12% of the full set was active somewhere.

SMILES	CHX counter	MARV entry inh	Shiga toxin inh	LASV entry inh
Cc1ccc(NCC(=O)N/N=C/c2cccc(Oc3ccccc3)c2)cc1	13.0	4.2%	17.2	2.31µM*
Cc1cs/c(=N\N=C\c2ccccc2)n1Cc1ccco1	22.6*	-29.0%	50.9	14.0%
COc1ccccc1Oc1ccc(N/C=C/C(=O)c2ccc(C)o2)cc1	24.8*	?	135.5*	-23.2%[46.1 µM]
COC(=O)[C@@]1(O)C[C@@H]2O[C@@]1(C)n1c3ccccc3c3c4c(c5c6ccccc6n2c5c31)C(=O)NC4	-3.3	.	-11.6	.
O=C(CSc1cn(CC(=O)N2CCOCC2)c2ccccc12)Nc1ccccc1F	.	.	.	18.4%[46.1 µM]
c1ccc(CCC2CCCCN2Cc2nc(-c3ccc4c(c3)OCO4)no2)nc1 (stereo not given)	0.7	?	-5.4	2.0%[46.1 µM]
COCOc1c2c(c(OCOC)c3c(OCOC)cccc13)C(=NNS(=O)(=O)c1ccc(C)cc1)C1=C2CCCC1	.	-17.4%[14.2 µM]	.	.
Cc1cccc(OCC(=O)O/N=C(\N)Cc2cccs2)c1	-4.1	14.9%	-6.5	-3.2%
CCOc1ccc2nc(/N=C/c3nc(-c4ccc(Br)cc4)oc3O)sc2c1	5.8	6.6%	0.9	0.3%
CCN(CC)S(=O)(=O)c1ccc2c(c1)N(CC(=O)NCCCN1CCN(c3cc(Cl)ccc3C)CC1)C(=O)CO2	.	12.6µM*	.	?
CCCCCOC(=O)[C@H](C)c1c(C)[nH]c(=S)[nH]c1=O	.	3.8%	.	.
CCOC(=O)C1(Cc2cccc(OC)c2)CCCN(C(=O)c2ccc(OC)o2)C1 (stereo not given)	40.5*	27.7%	113.3*	2.8%
CCc1ccc(C2CC(c3ccco3)=NN2S(C)(=O)=O)cc1 (stereo not given)	45.4*	?	82.8*	?
COc1cc(/C=C/C(=O)N2CCN(C(=O)/C=C/c3cc(OC)c(OC)c(OC)c3)CC2)cc(OC)c1OC	-5.9	6.9%[46.1 µM]	-8.2	-20.3%[46.1 µM]
Cc1ccccc1OCc1nc2ccccc2c(=O)n1/N=C/c1cn[nH]c1-c1ccccc1	7.4	15.8µM*	30.3	10µM*
Cc1cc(C)c(NC(=O)/C(=C/c2ccccc2)c2ccccc2)c(C)c1	-3.0	?	-8.2	?
CC1(C)CC(=O)c2sc(NC(=O)CCS(=O)(=O)c3ccccc3)nc2C1	30.2*	.	15.9	.
CCCN1CCC(=O)N([C@H](CSc2ccccc2)CC(C)C)CC1	45.2*	.	42.0*	.
Cc1cccc2c1NC(=O)C21N2CCCC2C(C(=O)c2ccc3ccccc3c2)C12C(=O)Nc1ccccc12 (stereo not given)	16.4*	.	20.1	.
COc1cccc(C(c2sc3nc(-c4ccco4)nn3c2O)N2CCC3(CC2)OCCO3)c1 (stereo not given)	.	.	.	1.5%[46.1 µM]
O=C(c1ccc(=O)oc1)N1CCCc2ccccc21	50.7*	6.3%	76.2*	23.3%
COc1ccc(/C=C/C(=O)Oc2cccc(/C=N/NC(=O)c3cccc(F)c3)c2)cc1	95.0*	?	128.8*	-24.6%
COc1ccccc1CN(C)C(=O)C(NC(=O)Cc1cccc2ccccc12)C(C)C (stereo not given)	-1.4	?	-7.5	?
N#C/C(=C\c1ccc([N+](=O)[O-])cc1)c1nc(C2CC2)cs1	20.6*	?	15.4	17.6%
Cc1ccn2c(CN3CCOCC3)c(-c3ccccc3)nc2c1	28.0*	?	47.7*	9.7%
SMILES	CHX counter	MARV entry inh	Shiga toxin inh	LASV entry inh
O=C1c2ccccc2C(=O)C1Cc1cccc2ccccc12	20.2*	0.4%	66.1	19.4%
COc1cc(CN2CCNC(=O)C2CC(=O)NCc2csc(C(C)C)n2)cc(OC)c1 (stereo not given)	7.1	.	-9.9	.
CCOc1ccccc1NC(=O)CN1CCN(Cc2ccccc2)CC1	-2.2	.	-4.1	.
COc1ccc(OC)c(/C=C/C(=O)N2CCCc3ccccc32)c1	17.9	?	54.0	?
COc1cc2nc(Nc3ccc(C)c(C)c3)nc(N)c2cc1OC	8.1	?	18.6	1.4%[46.1 µM]
Cc1ccc(-c2csc(/C(C#N)=C(\O)CCl)n2)cc1	32.5*	?	93.3*	?
CC(=O)OCc1nc2ccccc2s1	29.3*	?	91.7*	-15.5%
Cc1ccc2cc3cc(C(=O)N4CCC5(CC4)OCCO5)oc3nc2c1	9.9	?	11.3	5.7%
CN(Cc1cccc2cnccc12)C(=O)c1cc(COc2ccc(F)cc2Cl)on1	22.8*	-32.5%[46.1 µM]	32.3	?
COc1ccc(CCNC(=S)NC(=O)c2ccc(Br)cc2)cc1OC	-1.9	.	-15.4	.
CC(=O)NN1C(=O)/C(=C\c2ccc(O)cc2)SC1=S	0.6	3.4%[46.1 µM]	-4.7	-12.6%[46.1 µM]
N#CCC(=O)N/N=C\c1cc(Br)ccc1OC/C=C/c1ccccc1	25.6*	13.3%[46.1 µM]	97.7*	1.1%[46.1 µM]
Cc1ccsc1C(=O)N/N=C/C=C/c1ccccc1[N+](=O)[O-]	29.8*	13.0%	117.4*	7.3%
C/C(=N\NC(=O)C1CC1)c1cccs1	-2.8	16.9%	4.7	-3.2%
O=C(NCC1CCCO1)C(=Cc1cccc([N+](=O)[O-])c1)C(=O)NCC1CCCO1 (stereo not given)	8.9	11.6µM*	37.3	?
CCOc1ccc2nc(SC3CC(=O)N(c4ccc(C)cc4)C3=O)sc2c1 (stereo not given)	2.1	-0.8%	-4.9	26.3%
CC(C)CN1C(=O)c2ccc(NC(=O)Cc3ccccc3)cc2C1=O	6.1	.	3.6	.
CC(=O)Nc1ccc2oc(-c3ccccc3Br)nc2c1	70.8*	?	92.6*	?
CCc1c(C)nc(SCC(=O)c2cccs2)c(C#N)c1C	39.3*	-2.7%	40.1	?
Brc1cc2c(cc1-c1nc3ccccc3s1)OCO2	32.8*	6.2%[46.1 µM]	64.6*	3.2%[46.1 µM]
COc1cccc(/C(O)=C2\C(=O)C(=O)N(c3ccccn3)[C@H]2c2ccccc2OC)c1	.	0.8%	.	.
COc1cc(OC)cc(-c2nnc3n2N=C(c2ccc(OC)c(OC)c2)CS3)c1	-11.7	.	-5.5	.
Cc1cccc(NC(=O)C2CC3CCC2C3)c1C (stereo not given)	.	11.9%[46.1 µM]	.	17.0%[46.1 µM]
CS/C(N)=C(C#N)/C(C#N)=C(\N)SC	5.7	.	16.6	.
CCSc1nc(C2CC2)cc(-c2cccs2)c1C#N	15.8*	1.7%	10.0	-1.2%
SMILES	CHX counter	MARV entry inh	Shiga toxin inh	LASV entry inh
Cn1c(-c2ccc(=O)[nH]c2)nc2ccccc21	15.3	-1.4%[46.1 µM]	12.3	7.6%
CCOc1ccccc1/C=N/NC(=O)c1cccc(Cl)c1	2.4	?	57.3*	-2.8%
Oc1ccc(Br)cc1/C=N/n1c(C2CCCCC2)n[nH]c1=S	1.3	-4.6%[46.1 µM]	-12.4	?
NC(=O)c1c(NC(=O)C2CCCO2)sc2c1CCC2 (stereo not given)	13.8	17.4%	42.3	6.6%
CCOc1ccc(C(O)c2nccn2C)cc1 (stereo not given)	42.0*	4.4%	107.6*	19.6%
Cc1nnc(SCC(=O)c2cc(C)n(-c3ccc4c(c3)OCO4)c2C)s1	18.0*	?	35.8*	-5.8%
CC(C)c1ccc(OCC(=O)N2CCN(C(=O)c3ccco3)CC2)cc1	-3.6	5.5%	-12.6	17.1%
COc1ccc(/C=C/C(=O)Nc2ccccc2C(=O)O)cc1OC	23.2	1.46µM*	49.6	1.3µM*
O=C(Cc1cccs1)NCc1ccccc1	9.9	?	26.0	-6.5%
COC(=O)C1=C(N)N(c2ccccc2F)C2=C(C(=O)CC(C)(C)C2)C1c1ccc(OC)c(OC)c1 (stereo not given)	-4.7	?	-14.9	-13.0%
Cc1cc2cc(CCNC(=O)CCCc3ccccc3)c(=O)[nH]c2cc1C	8.8	.	8.4	.
O=C(Nc1cccc(-c2nc3ncccc3o2)c1)c1cc2ccccc2o1	21.6*	?	84.6*	2.6%
CCOCCc1nn2c(=O)cc(CSCC(=O)Nc3ccccc3)nc2s1	21.3*	.	14.5	.
CC(C)(C)C1CCc2c(sc(NC(=O)C3CCCO3)c2C(N)=O)C1 (stereo not given)	3.6	?	10.2	17.8µM*
